For seven compounds, Potency, outcome and max activation results are on record in PubChem BioAssay (Tox21).

Values without a mark were called inactive. Records with an inconclusive call do not appear. The source made the active and inactive calls. Unless noted, calls come from the whole dose curve; as a rule, active = well fitted curve in the direction sought with a large enough effect in the repeat runs; inconclusive = weak or mixed curves; inactive = no such curve, though single readings can be large; an effect the other way counts as inactive or inconclusive.

A short description of test [1]: qHTS assay to identify small molecule agonists of the estrogen receptor alpha (ER-alpha) signaling pathway in the presence of an antagonist - cell viability counter screen (AID 1259386).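 Note: series mostly up to about 92 µM; cells exposed to compounds for 22 h at 37 °C before the viability read; nearly all actives have a fitted effect of over 30% in size.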 The gist of the method:
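Steps: 5-day stripped-FBS culture; seed and incubate 24hr; add ICI-182,780 (10.0nM final); pin 15-point compound titration; incubate 22hr at 37C; add CellTiter-Fluor at 21hr; read fluorescence.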
In general terms: qHTS replaces the single test concentration by a dilution series.

For test [2], the target named is Progesterone receptor (Homo sapiens) (UniProt P06401). Briefly: qHTS assay to identify small molecule agonists of the progesterone receptor (PR) signaling pathway (AID 1346784; calls by dose curve; note: nearly all actives have a fitted effect of over 30% in size). The gist of the method:
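Compounds were tested for PR agonism in HEK 293T cells bearing a beta-lactamase gene under UAS control. Treatment lasted 16 hr at 37C; signal came from fluorescence of a FRET substrate.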

For test [3] the target is unchanged. Nature of the test: qHTS assay to identify small molecule antagonists of the progesterone receptor (PR) signaling pathway (AID 1346795; active = well fitted inhibition curve with a large enough effect in the signal ratio in the repeat runs, not every such curve was filed as active; the % refers to the signal ratio). The gist of the method: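 In HEK293T cells bearing the PR-UAS-bla reporter, compound effects on promegestone-driven (1 nM) beta-lactamase expression are assessed after 16 hr using a fluorescent FRET substrate incubated 2 hr at room temperature.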

Test [4] in a line: qHTS assay to identify small molecule antagonists of the progesterone receptor (PR) signaling pathway - cell viability counter screen (AID 1346798). Note: series mostly up to about 92 µM; nearly all actives have a fitted effect of over 50% in size. The gist of the method: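 Following a 4 hr attachment, PR-UAS-bla HEK293T cells in charcoal-stripped FBS medium were exposed to compounds with R5020 for 16 hr; CellTiter-Glo was added and luminescence read after 30 min at room temperature.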

Test [5] is described as follows: qHTS assay to identify small molecule agonists of the progesterone receptor (PR) signaling pathway - cell viability counter screen (AID 1346799; calls by dose curve; note: nearly all actives have a fitted effect of over 45% in size). The gist of the method: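 Here, 3,000 PR-UAS-bla HEK293T cells per well were treated with compounds for 16 hr after a 6 hr preincubation at 37C and 5% CO2; cell viability is the CellTiter-Glo luminescence signal.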
Test [6] can be described thus: qHTS assay to identify small molecule antagonists of the TGF-beta/Smad signaling pathway - cell viability counter screen (AID 1346824). Note: nearly all actives have a fitted effect of over 50% in size. An outline of the steps: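 Cytotoxicity counter-screen run in the same wells as the beta-lactamase Smad reporter read: CellTiter-Glo luminescence after 30 min at room temperature. HEK 293T SBE-bla cells had 5 hr compound exposure at 37 C with TGF-beta1 (0.25 ng/mL stock).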

The nature of test [7]: qHTS assay to identify small molecule agonists of the TGF-beta/Smad signaling pathway - cell viability counter screen (AID 1346829). Note: top concentration of the series differs between compounds; nearly all actives have a fitted effect of over 45% in size. The gist of the method: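 Luminescence from CellTiter-Glo, read after a 30 min room-temperature incubation, gives cell viability of SBE-bla HEK 293T cells treated 5 hr with compounds at 37 C.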
Test [8] can be described thus: qHTS assay to identify small molecule agonists of the TGF-beta/Smad signaling pathway (AID 1346859; active = well fitted activation curve with a large enough effect in the signal ratio in the repeat runs, not every such curve was filed as active; the % refers to the signal ratio; note: series mostly up to about 77 µM). An outline of the steps: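 Each well held 4,000 SBE-bla HEK 293T cells incubated overnight before compound addition; 5 hr later the cleavable FRET substrate went on for 2 hr at room temperature, and fluorescence was read at two emissions.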
In test [9] the target is Thyrotropin-releasing hormone receptor (Homo sapiens) (UniProt P34981). Nature of the test: qHTS assay to identify small molecule antagonists of the thyrotropin-releasing hormone receptor (TRHR) signaling pathway (AID 1346877; active = well fitted inhibition curve with a large enough effect in the repeat runs, not every such curve was filed as active; note: series mostly up to about 51 µM). An outline of the steps:
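Human TRHR in HEK293 cells; inhibition of the intracellular calcium rise triggered by 1 nM TRH was followed by fluorescence over 3 min. Compounds were run at 15 concentrations, three replicates each.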

Test [10] shares this target. Briefly: qHTS assay to identify small molecule agonists of the thyrotropin-releasing hormone receptor (TRHR) signaling pathway (AID 1346891; calls by dose curve; note: series mostly up to about 58 µM). The gist of the method: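 Screening of agonists relied on calcium signalling in HEK293 cells expressing human TRHR: dye loading 2 h at 37 °C preceded compound addition and a 3-min fluorescence time course.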
A short description of test [11]: Human pregnane X receptor (PXR) small molecule agonists, qHTS cell viability counter screen (AID 1346977). Note: nearly all actives have a fitted effect of over 50% in size. An outline of the steps:
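Tox21 qHTS format; PXR-Luc HepG2, 2,000/well, charcoal-stripped FBS 5%. Cpd exposure 24hr. Read: CellTiter-Fluor fluorescence, multiplexed with luciferase.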

Test [12] can be described thus: Caspase-3/7 induction in CHO-K1 cells by small molecules, qHTS cell viability counter screen (AID 1346979). Note: nearly all actives have a fitted effect of over 35% in size. The gist of the method: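 CellTiter-Fluor viability check, qHTS format: wild-type CHO-K1, 16hr compound treatment, 1hr reagent incubation, fluorescence read.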
Test [13] in a line: Caspase-3/7 induction in CHO-K1 cells by small molecules, qHTS assay (AID 1346980). Note: nearly all actives have a fitted effect of over 15% in size. The gist of the method:
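Luminescent Caspase-Glo 3/7 read (30min, room temperature) quantified apoptosis induction. Cells were wild-type CHO-K1, treated with compound for 17hr at 37 C and 5% CO2.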

The nature of test [14]: Caspase-3/7 induction in HepG2 cells by small molecules, qHTS cell viability counter screen (AID 1346981). Note: series mostly up to about 92 µM; nearly all actives have a fitted effect of over 30% in size. An outline of the steps:
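The parent HepG2 line is plated at 2,000 cells per well and rested 5 hr before compound pinning from DMSO stocks. Following a 16-hr treatment at 37 C, a fluorogenic live-cell substrate (CellTiter-Fluor) reports viability after 1 hr.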

Test [15] has as its target Nuclear receptor subfamily 1 group I member 2 (Rattus norvegicus) (UniProt Q9R1A7). Nature of the test: Rat pregnane X receptor (rPXR) activation by small molecules, qHTS assay (AID 1346983). Note: nearly all actives have a fitted effect of over 20% in size. The conditions noted are these: rPXR luciferase reporter cells, One-Glo luminescence, 24 h; active compounds read high. An outline of the steps: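 Luminescent readout (One-Glo luciferase, 30 min room temperature) followed 24 hr compound treatment at 37 C of rPXR cells plated 2,000 per well and preincubated 5hr; qHTS format with compounds delivered in DMSO.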

In test [16] the target is Nuclear receptor subfamily 1 group I member 2 (Homo sapiens) (UniProt O75469). Briefly: CYP3A4 induction through human pregnane X receptor (PXR) by small molecules, qHTS assay (AID 1346984). Note: nearly all actives have a fitted effect of over 40% in size. An outline of the steps: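 Human PXR activation is tracked via CYP3A4 promoter-luciferase in DPX-2 (HepG2) cells. Compounds treat cells for 24hr at 37C, and luminescence is read after One-Glo.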
Sequence of Nuclear receptor subfamily 1 group I member 2 (Homo sapiens) (O75469 whole entry, looked up): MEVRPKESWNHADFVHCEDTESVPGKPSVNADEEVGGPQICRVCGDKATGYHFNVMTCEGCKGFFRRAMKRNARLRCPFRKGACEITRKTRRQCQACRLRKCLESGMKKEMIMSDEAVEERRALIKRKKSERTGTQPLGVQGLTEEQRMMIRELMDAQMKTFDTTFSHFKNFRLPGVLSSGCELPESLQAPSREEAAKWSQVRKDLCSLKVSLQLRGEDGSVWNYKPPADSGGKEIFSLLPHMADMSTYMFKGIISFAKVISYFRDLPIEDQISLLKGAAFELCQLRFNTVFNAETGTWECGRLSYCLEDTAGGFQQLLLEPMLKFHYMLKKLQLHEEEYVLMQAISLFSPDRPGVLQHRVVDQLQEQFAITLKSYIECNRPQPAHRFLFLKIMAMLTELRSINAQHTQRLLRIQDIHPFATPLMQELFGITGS

Test [17] deals with Cytochrome P450 2D6 (Homo sapiens) (UniProt P10635). Briefly: Cytochrome P450 Family 2 Subfamily D Member 6 (CYP2D6) small molecule antagonists: luciferase reporter qHTS assay (AID 1671196). Note: nearly all actives have a fitted effect of over 50% in size. Note: potency is the fitted concentration of half-maximal effect. An outline of the steps:
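Quantitative HTS of Tox21 chemicals against CYP2D6 using a luminescent proluciferin substrate. After NADPH addition, 1 h room-temperature reaction; luminescence recorded 20 min post detection reagent.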

Test [18] is described as follows: Caspase-3/7 induction in HepG2 cells by small molecules, qHTS assay (AID 1346978). Note: nearly all actives have a fitted effect of over 15% in size. An outline of the steps: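 Caspase-3/7 induction was measured by Caspase-Glo 3/7 luminescence (30 min, room temperature) after a 17 hr compound exposure of wild-type HepG2 cells seeded at 2,000 per well and pre-incubated 5 hr.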
Test [19] concerns the target Nuclear receptor subfamily 1 group I member 2 (Homo sapiens) (UniProt O75469). Nature of the test: Human pregnane X receptor (PXR) small molecule agonists, qHTS assay (AID 1346982). Note: nearly all actives have a fitted effect of over 35% in size. Note: potency is the fitted concentration of half-maximal effect. An outline of the steps:
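After plating in 5% charcoal-stripped FBS and a 5 hr rest, PXR-Luc HepG2 cells received compounds in DMSO. Following 24 hr at 37 C, ONE-Glo was added and light output read.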

Test [20] has the same target. Nature of the test: Human pregnane X receptor (PXR) activation by small molecules, qHTS assay (AID 1346985). Note: nearly all actives have a fitted effect of over 40% in size. The gist of the method:
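DPX-2 cells (HepG2 co-transfected with a PXR response element and a CYP3A4-promoter luciferase construct) were seeded at 2,000 per well, rested 5 hr at 37C, then exposed to DMSO-dissolved compounds for 24 hr. Activation was read as luciferase luminescence.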
% is set by controls: 0 for no effect and ±100 for the full control effect.

Sequence of Nuclear receptor subfamily 1 group I member 2 (Rattus norvegicus) (Q9R1A7 whole entry, looked up): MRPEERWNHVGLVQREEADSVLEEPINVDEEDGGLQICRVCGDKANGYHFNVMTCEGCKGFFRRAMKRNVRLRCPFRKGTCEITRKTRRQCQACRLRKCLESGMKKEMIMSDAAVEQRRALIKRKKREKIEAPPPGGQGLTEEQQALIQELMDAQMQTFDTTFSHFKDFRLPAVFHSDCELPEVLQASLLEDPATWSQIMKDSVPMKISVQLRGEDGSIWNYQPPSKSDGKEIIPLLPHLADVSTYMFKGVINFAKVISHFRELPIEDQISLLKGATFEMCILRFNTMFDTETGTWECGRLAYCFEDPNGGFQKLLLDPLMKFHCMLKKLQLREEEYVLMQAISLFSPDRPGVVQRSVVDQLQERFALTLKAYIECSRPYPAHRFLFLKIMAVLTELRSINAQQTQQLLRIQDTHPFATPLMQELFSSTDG
Sequence of Thyrotropin-releasing hormone receptor (Homo sapiens) (P34981 whole entry, looked up): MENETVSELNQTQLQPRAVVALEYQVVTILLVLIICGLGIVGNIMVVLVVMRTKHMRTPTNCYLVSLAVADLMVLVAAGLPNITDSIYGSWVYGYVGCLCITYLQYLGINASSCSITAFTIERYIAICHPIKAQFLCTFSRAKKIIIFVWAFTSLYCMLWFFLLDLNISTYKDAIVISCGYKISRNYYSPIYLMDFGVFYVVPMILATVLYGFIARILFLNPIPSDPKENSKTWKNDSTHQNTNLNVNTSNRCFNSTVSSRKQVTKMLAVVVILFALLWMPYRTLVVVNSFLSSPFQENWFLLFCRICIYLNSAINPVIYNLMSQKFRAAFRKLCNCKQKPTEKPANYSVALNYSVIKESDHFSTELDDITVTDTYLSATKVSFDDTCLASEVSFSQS
Sequence of Progesterone receptor (Homo sapiens) (P06401 whole entry, looked up): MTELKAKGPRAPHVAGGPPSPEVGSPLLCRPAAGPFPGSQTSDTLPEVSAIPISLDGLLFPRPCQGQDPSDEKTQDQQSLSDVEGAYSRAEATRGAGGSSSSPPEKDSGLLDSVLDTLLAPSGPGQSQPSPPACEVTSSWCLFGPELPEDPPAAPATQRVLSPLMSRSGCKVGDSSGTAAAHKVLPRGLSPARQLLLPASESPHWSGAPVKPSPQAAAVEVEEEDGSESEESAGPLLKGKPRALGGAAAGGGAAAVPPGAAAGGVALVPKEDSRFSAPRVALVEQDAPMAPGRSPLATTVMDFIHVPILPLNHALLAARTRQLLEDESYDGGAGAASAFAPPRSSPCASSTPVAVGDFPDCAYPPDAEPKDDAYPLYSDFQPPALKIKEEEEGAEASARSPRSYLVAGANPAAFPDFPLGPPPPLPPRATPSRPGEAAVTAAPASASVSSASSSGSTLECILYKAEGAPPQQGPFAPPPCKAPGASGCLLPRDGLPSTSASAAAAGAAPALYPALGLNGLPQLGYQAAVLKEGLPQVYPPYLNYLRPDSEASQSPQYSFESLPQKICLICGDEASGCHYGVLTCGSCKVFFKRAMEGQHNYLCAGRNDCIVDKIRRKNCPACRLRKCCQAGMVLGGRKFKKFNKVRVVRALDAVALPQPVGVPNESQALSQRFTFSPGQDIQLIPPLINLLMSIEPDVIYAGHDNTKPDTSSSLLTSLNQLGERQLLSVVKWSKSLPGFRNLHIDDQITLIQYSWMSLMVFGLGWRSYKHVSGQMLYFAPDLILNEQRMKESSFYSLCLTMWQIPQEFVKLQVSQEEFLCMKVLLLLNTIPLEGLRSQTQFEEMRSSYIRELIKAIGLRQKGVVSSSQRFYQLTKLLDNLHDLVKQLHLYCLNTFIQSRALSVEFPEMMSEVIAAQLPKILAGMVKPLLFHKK
Sequence of Cytochrome P450 2D6 (Homo sapiens) (P10635 whole entry, looked up): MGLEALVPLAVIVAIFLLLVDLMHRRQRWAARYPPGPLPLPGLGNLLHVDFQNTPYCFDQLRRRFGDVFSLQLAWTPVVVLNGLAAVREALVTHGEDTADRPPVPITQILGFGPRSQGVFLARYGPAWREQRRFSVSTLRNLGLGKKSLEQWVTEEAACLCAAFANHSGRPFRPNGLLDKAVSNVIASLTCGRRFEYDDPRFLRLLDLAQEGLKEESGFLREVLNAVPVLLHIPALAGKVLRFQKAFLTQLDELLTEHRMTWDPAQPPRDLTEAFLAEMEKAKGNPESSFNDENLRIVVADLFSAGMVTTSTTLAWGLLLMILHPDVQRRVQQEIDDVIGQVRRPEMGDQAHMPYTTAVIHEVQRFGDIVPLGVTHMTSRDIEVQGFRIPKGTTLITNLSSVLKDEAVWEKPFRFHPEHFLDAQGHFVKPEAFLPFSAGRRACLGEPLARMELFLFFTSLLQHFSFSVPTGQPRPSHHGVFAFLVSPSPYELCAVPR

As for `O=c1[nH]c(=O)n([C@H]2C[C@H](O)[C@@H](CO)O2)cc1F`, the Potency entry in test [1], in test [2], in [3], in [4], in test [5] and in [6] was “inactive” in each case. Further, the Potency entry in [7], in [8], in [9], in [11], in test [12] and in test [13] was “inactive” throughout. Besides, the Potency result in [14], in test [16] and in test [17] was “inactive” in each case. Besides, the call in test [10] was inactive. For the same compound, in test [15], the max activation is -2.43%.

Turning to `Nc1nc2c(ncn2COCCO)c(=O)[nH]1`, the Potency result in [1], in test [2], in [3], in [4], in [5] and in test [7] was “inactive” throughout. Besides, the Potency result in [8], in [11], in [18], in test [12], in test [13] and in test [14] was “inactive” throughout. For the same compound, the Potency result in [19], in test [16] and in test [20] was “inactive” in each case. Besides, the max activation in test [15] is -0.779%.

As to `Cc1ccc(C(=O)O)cc1`, the Potency entry in [1], in test [2], in test [3], in test [4], in [5] and in test [6] was “inactive” each time. Moreover, the Potency result in test [7], in test [8], in [9], in [11], in test [18] and in test [12] was “inactive” throughout. Moreover, the Potency entry in test [14], in test [19] and in test [17] was “inactive” throughout. Also, in test [10], the result was inactive.

`CC(C)OC(=O)C(O)(CC(=O)O)CC(=O)O`: the Potency entry in test [1], in test [2], in test [3], in test [4], in test [5] and in [6] was “inactive” in each case. Further, the Potency result in test [7], in [8], in [9], in test [11], in test [12] and in test [13] was “inactive” each time. In addition, the Potency result in test [14] and in [17] was “inactive” in each case. In addition, the outcome in [10] was inactive. The Potency in test [19] was 48.6 µM (active).

`CCCCCCCC/C=C\CCCCCCCCN`: the Potency entry in test [1], in [2], in test [3], in test [4], in test [5] and in test [7] was “inactive” each time. For the same compound, the Potency entry in test [8], in [9], in test [11], in [18], in [12] and in test [13] was “inactive” in each case. Also, the Potency result in [14], in test [19], in [16] and in test [20] was “inactive” in each case. Moreover, the compound was classed as inactive in test [10]. Also, the max activation in test [15] was -1.07%. The Potency in test [17] is 1.55 µM (active).

In the case of `Cc1c(F)c(N2CCNC(C)C2)cc2c1c(=O)c(C(=O)O)cn2C1CC1` (configuration not stated), the Potency result in test [1], in test [2], in test [3], in test [4], in [5] and in [6] was “inactive” in each case. In addition, the Potency result in test [7], in [11], in test [18], in test [12], in [13] and in test [14] was “inactive” throughout. Besides, the Potency entry in test [19], in test [16], in test [20] and in test [17] was “inactive” throughout. The max activation in [15] was -0.343%.

In the case of `O=[N+]([O-])c1cccc(C(F)(F)F)c1`, the Potency result in test [1], in [2], in test [3], in [4], in [5] and in test [6] was “inactive” in each case. In addition, the Potency result in [7], in [8], in test [9], in test [11], in test [12] and in test [13] was “inactive” throughout. In addition, the Potency result in [14], in [19] and in test [17] was “inactive” in each case. Besides, the compound was called inactive in test [10].
